High-throughput results from PubChem.
A selection: hits, their analogues and other compounds. The true share with any hit is near 12%.
JMJD2A Tudor – inhibitors of human JMJD2A Tudor domain; O75164; AlphaScreen JMJD2A-Tudor / H3K4me3 peptide binding; Potency, µM (doses to about 114 µM), for the others: top-dose activity change, negative = inhibition, usual class: inhibitors; 390,000 tested, 4.4% active; AID 504339; further: on the % scale 0 is the no-effect control and ±100 the full control effect; nearly all actives have a fitted effect of over 50% in size
L3MBTL1 block – inhibitors of human L3MBTL1 | Potency, µM (highest dose often 57.1 µM), without a hit: at the highest dose activity, negative = inhibition, usual class: inhibitors | AlphaScreen L3MBTL1–H3K9me1 peptide binding | 230,000 tested, 0.66% active; further: on the % scale 0 is the no-effect control and ±100 the full control effect; nearly all actives have a fitted effect of over 60% in size
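L3MBTL1 50 nM + b-AHA-H3(1-15)K9me1 75 nM, 30 min RT; compound added, 30 min RT; streptavidin donor/Ni-chelate acceptor beads 10 ug/mL each final, 30 min RT dark; AlphaScreen read.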
BAZ2B block – blocks human BAZ2B; Q9UIF8; AlphaScreen BAZ2B-H3K14Ac peptide displacement; Potency, µM (highest dose often 114 µM), without a hit: at the top dose activity change, negative = inhibition, hits mostly inhibitors; 360,000 tested, 4.4% active; AID 504333; further: on the % scale 0 is the no-effect control and ±100 the full control effect; nearly all actives have a fitted effect of over 60% in size
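AlphaScreen luminescence quantifies BAZ2B engagement of H3K14Ac peptide; the protein and biotinylated peptide are both at 50 nM final, buffer PBS pH 7.4 with 0.01% Tween-20, all steps at room temperature.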
Sfp inh – blocks B. subtilis Sfp PPTase activity; Potency, µM, for the others: largest response in the series, negative = inhibition, hits mostly inhibitors; Q9F4F7; AID 1490; 310,000 tested, 3.5% active; Biochemical Sfp PPTase activity, qHTS;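 further: the enzyme is Sfp with the accession as filed and its product quenches rhodamine fluorescence; 0% = enzyme reaction without inhibitor and -100% = no enzyme wells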
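Step 1, compound plus 15 nM Sfp-PPTase, 15 min, room temperature. Step 2, add rhodamine-CoA (5 uM) and BHQ-2-YbbR (12.5 uM). Step 3, read 525/598 nm fluorescence at 0 and 30 min.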
HP1b binding inh – blocks HP1-beta chromodomain binding to methylated histone tails; AlphaScreen HP1-beta / biotin-H3K9me3 peptide binding; Potency, µM (doses to about 114 µM), inactives show at the top dose activity change, negative = inhibition, usual class: inhibitors; 390,000 tested, 0.56% active; AID 540317; further: nearly all actives have a fitted effect of over 70% in size
Target sequence (P83916 whole entry, looked up): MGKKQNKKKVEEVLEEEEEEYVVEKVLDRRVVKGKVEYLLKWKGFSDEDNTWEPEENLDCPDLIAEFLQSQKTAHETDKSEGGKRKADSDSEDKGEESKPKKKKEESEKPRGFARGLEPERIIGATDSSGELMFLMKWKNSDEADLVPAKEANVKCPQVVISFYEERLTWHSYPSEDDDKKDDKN
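HP1-beta protein (50 nM final) preincubated 30 min at room temperature with biotinylated H3(1-18)K9me3 peptide (50 nM) in PBS pH 7.4, 0.01% Tween-20, then compound added for 30 min. AlphaScreen streptavidin donor/nickel chelate acceptor beads (10 ug/mL final), 30 min dark, luminescence read.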
G9a block – blocks human histone lysine methyltransferase G9a. G9a H3K9 monomethylation, AlphaScreen, 2 h. Q96KQ7. 350,000 tested, 8.8% active. Potency, µM (titrated, usually from 102 µM), inactives show top-dose activity, negative = inhibition, hits mostly inhibitors. AID 504332; further: on the % scale 0 is the no-effect control and ±100 the full control effect; nearly all actives have a fitted effect of over 75% in size
Target sequence (Q96KQ7 913-1193 limits assumed): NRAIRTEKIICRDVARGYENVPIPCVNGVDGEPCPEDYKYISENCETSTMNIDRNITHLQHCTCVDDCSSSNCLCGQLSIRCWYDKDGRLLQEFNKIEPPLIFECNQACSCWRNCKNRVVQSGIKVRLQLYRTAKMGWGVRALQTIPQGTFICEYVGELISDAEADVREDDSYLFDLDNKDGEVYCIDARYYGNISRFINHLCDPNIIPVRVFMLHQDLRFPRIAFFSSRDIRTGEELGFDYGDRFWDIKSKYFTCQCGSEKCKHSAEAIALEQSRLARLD
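Chemiluminescent proximity detection of H3K9 monomethylation, read after 10 min bead incubation in the dark. Reaction: 20 nM G9a, 500 nM biotin-H3K9 peptide, 20 uM SAM cofactor, 2 h, room temperature, following 15 min enzyme-compound preincubation.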
Active calls of the source: *; ? = inconclusive; / = no result given; ! = not confirmed by another sample; [ ] = dose if it differs, or a comment. The call rests on the fitted dose curve; in most records, active means well fitted curve in the direction sought with a large enough effect; inconclusive means small, poorly fitted or top-dose-only effect, or another doubt; inactive means no such curve, though single readings can be large; an effect the other way counts as inactive or inconclusive. Potency means the concentration at half of the fitted maximal effect.

SMILES	JMJD2A Tudor	L3MBTL1 block	BAZ2B block	Sfp inh	HP1b binding inh	G9a block
Cc1cc(C(=O)N/N=C/c2cccc([N+](=O)[O-])c2O)n[nH]1	50µM*	?	32µM*	12%	31%	23%[59 µM]
O=[N+]([O-])c1ccc(Sc2nnnn2-c2ccccc2)nc1	-31%	-24%	-31%	14%	30%	-34%
O=C(NNC(=S)Nc1cccc2ccccc12)c1cccc(Br)c1	-36%	/	-35%	11%	?	?
C/C=C/C=C/C(=O)N1CC2(CC(c3cccc(NC(=O)/C=C/C)c3)=NO2)C[C@@H]1C(N)=O (stereo partly specified)	-30%	/	-2%	28µM*	14%	?
Cc1ccccc1N1CCN(C2CCCN(C(=O)c3ccnn3C)C2)CC1 (stereo unspecified)	-15%	/	-7%	3%	9%	/
CCOc1ccc(CN(C)CCc2ccccn2)cc1	18µM*	/	56µM*	?	25µM*	18µM*
S=C1NCCNC(=S)NCCOCCOCCN1	40µM*	/	-17%	27%	-9%	-6%[59 µM]
O=C(On1c(-c2ccccc2)nc2ccccc2c1=O)c1ccco1	89µM*	/	-29%	-28%	-4%	?
CCOC(=O)c1ccc(N2CCOCC2)c(NC(=O)c2ccc3c(c2)OCO3)c1	-31%	/	-4%	6%	28%	38%
CN(C)S(=O)(=O)c1cccc(C(=O)Nc2ccccc2[N+](=O)[O-])c1	-19%	-8%	?	-6%	6%	-11%[59 µM]
OC(Cn1cnnc1)c1ccccc1 (stereo unspecified)	6.3µM*	/	25µM*	?	22µM*	35µM*
Cc1cccc(C(=O)OCC(=O)c2ccc(CC(=O)N3CCOCC3)s2)c1C	?	?	50µM*	/	-12%	2%[2.33 µM]
Fc1cccc(COc2ccccc2CNc2ccccc2)c1	21%	40%	35%	-4%	-50%	64%[59 µM]
Cc1ccc(-c2nc(CS(=O)CC(=O)NCc3ccccc3)c(C)o2)cc1 (stereo unspecified)	-17%	/	-21%	-10%	31%	50µM*
Cc1ccc(NC(=O)CCCCCC2NC(=O)NC2C)cc1 (stereo unspecified)	0.35µM*	/	0.79µM*	16%	1.1µM*	?
CCOc1ccc(NC(=O)CN(C)C(=O)C(C)N2C(=O)c3ccccc3C2=O)cc1OCC (stereo unspecified)	-20%	4%	-5%	/	30%	16%[12.7 µM]
CCOC(=O)c1ccccc1NC(=O)c1nn(C)c2c1COc1ccccc1-2	6%	/	24%	/	40%	14%[59 µM]
O=C(CN1C(=O)NC2(CCCCC2)C1=O)Nc1ccc(F)cc1	-13%	/	10%	-1%	30%	-14%
NS(=O)(=O)c1ccc(NC(=S)NC(=O)c2ccco2)cc1	25µM*	7%	-20%	45µM*!	6%	56µM*
COc1ccc(NC(=S)N(CCCN2CCN(C)CC2)Cc2cccs2)cc1	-13%	-7%	-4%	-9%	-4%	7%
Cc1cc(C)cc(N2CCCn3c2nc2c3c(=O)[nH]c(=O)n2C)c1	-4%	/	1%	7%	19%	6%
CN(C)c1ccc(C=c2c3ccccc3n3c2cc(-c2ccc(Cl)cc2)[n+]3C)cc1	45µM*	/	/	/	13µM*	/
O=C1c2ccccc2NC(c2ccccc2O)N1Cc1ccco1 (stereo unspecified)	-8%[57.1 µM]	/	/	/	4%[57 µM]	/
COc1ccc(N(Cc2nnc3n2CCCCC3)C(=O)Nc2ccc(Cl)cc2)cc1Cl	7%	/	6%	/	28%[57 µM]	1%[59 µM]
FC(F)(F)c1ccccc1-n1c(CN2CCCCC2)n[nH]c1=S	22µM*	/	-24%	-21%	21%	20µM*
SMILES	JMJD2A Tudor	L3MBTL1 block	BAZ2B block	Sfp inh	HP1b binding inh	G9a block
CCOC(=O)Cn1nnnc1CN(Cc1ccc(OC)cc1)Cc1cc2cc(C)ccc2[nH]c1=O	-26%	-1%	-1%	71µM*	7%	?
O=C(Nc1ccc2oc(=O)ccc2c1)c1cc([N+](=O)[O-])ccc1N1CCOCC1	-2%	1%	-6%	2%	29%	-12%
CS(=O)(=O)c1ccc(CNC(=O)[C@@H]2C[C@H]2[C@@H](NP(=O)(c2ccccc2)c2ccccc2)c2ccccc2)cc1	/	/	/	11%	/	/
Fc1ccc(C2c3[nH]c4ccccc4c3CCN2CCCn2cccn2)cc1 (stereo unspecified)	?	-26%	40µM*	6%	-18%	5%[59 µM]
Cc1ccc(Cn2ccc(NC(=O)c3noc4c3CCc3ccccc3-4)n2)cc1	-2%	/	-7%	16µM*	16%	30%[59 µM]
Cn1cc(Br)c(C(=O)NC(=S)N2CCN(c3ccccn3)CC2)n1	-10%	0%	?	?	17%	40µM*
C=CCn1c(NCc2c[nH]c3ccccc23)nc2ccccc21	?	14%[11.4 µM]	-25%	0%	-2%	-9%[59 µM]
O=C(O)c1cccc(N2C(=O)c3ccc(Oc4ccc(Cl)cc4)cc3C2=O)c1	-17%	-10%	-13%	-9%	-5%	-13%
CCOc1ccc(-c2cn3c(n2)sc2cc(C(=O)NCCCN4CCCCCC4)ccc23)cc1	-7%	/	16%	/	58%	7%[59 µM]
O=C(CSc1cccs1)Nc1ccc(Cl)cc1	18%	-10%	26%	2%	52%	?
CCn1c2ccc(C)cc2c2nnc(NN)nc21	?	-12%	?	-17%	21%	50µM*
c1cc(-c2nsc(-c3ccncc3)n2)ccn1	-15%	/	-10%	45µM*	-32%	-122%[59 µM]
Cc1[nH]n(-c2ccccc2)c(=O)c1C(C[N+](=O)[O-])c1ccc(Cl)cc1 (stereo unspecified)	?	-11%	?	-6%	7%	?
CN(C(=O)CSc1nc2ccc(NC(=O)c3cccc(F)c3)cc2s1)c1ccccc1	-18%	/	-18%	/	38%	-10%[59 µM]
Cn1nnnc1SCC1=C(C(=O)O)N2C(=O)C(NC(=O)Cn3nc(C(F)F)cc3C3CC3)C2SC1 (stereo unspecified)	-18%	/	71µM*	-19%	25%	?
CC(C)C(=O)SCCCCCCC(=O)Nc1nc(-c2ccccc2)cs1	/	/	/	31%	/	/
CCC1C2CN(C(C)=O)CC=C2C(C#N)=C(N)C1(C#N)C#N (stereo unspecified)	-6%	7%	-4%	10%	64%	45µM*
O=C(COc1ncnc2sccc12)N1CCN(C(=O)c2ccco2)CC1	?	?	?	0%	20%	50µM*
O=[N+]([O-])c1ccc(C[n+]2cccc(O)c2)cc1	-3%	8%	2%	/	31%	-8%[2.33 µM]
